The values that follow come from PMC5540273 (PLoS ONE, 2017).
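Further: KINOMEscan kinase panel screen.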

The subject of the first assay is PRKD1. The following applies: concentration: 1 μM, replicates: in singlicate; n = 1.
Turning to `CSc1ccc(-c2cc3ncnc(SCC(=O)O)c3s2)cc1`, the “%Inh” value came to 18%.

`CCc1nc(-c2cccc(C)c2)c(-c2ccnc(NCc3ccccc3)c2)s1`: the “%Inh” value is recorded as 0%.

In the case of `COCCNC(=O)c1ccc(-c2cc(C(=O)NC3CC3)cc(F)c2C)cc1` [GW868318], the “%Inh” value stood at 2%.

As to `COc1ccc(COc2cc(-n3cnc4ccccc43)sc2C(N)=O)cc1` [GSK1024304], the “%Inh” value turned out to be 0%.

Take `COc1cc2ncn(-c3cc(OCc4sccc4Cl)c(C(N)=O)s3)c2cc1OC` [GSK448459]: the “%Inh” value came out at 0%.

In the case of `O=C(NCCNc1ccnc(Nc2ccc(F)cc2)n1)c1cc2ccccc2s1` [GSK1379874], the “%Inh” value worked out at 5%.

On to `Cc1cccc(-c2nc(Nc3ccc4ncsc4c3)c3ccccc3n2)n1` [GW867588], for which the “%Inh” value is 98.7%.

As for `c1ccc(-c2n[nH]cc2-c2ccnc3ccccc23)nc1` [GW271431], the “%Inh” value is listed as 1%.

With `O=C(NCCNc1ccnc(Nc2ccc(F)cc2)n1)Nc1ccccc1F` [GSK1379880], the “%Inh” value came out at 0%.

For the compound `Cc1nnc(-c2ccc3occ(-c4ccc(C(C)O)cc4)c3c2)o1` (stereo not drawn), the “%Inh” value is on record as 11%.

As for `NS(=O)(=O)c1cccc(-c2ccc3nccc(-c4cccc(S(N)(=O)=O)c4)c3c2)c1` [GW867253], the “%Inh” value came to 0%.

For `CCCCCc1nc2c(N)ncnc2n1CCCCC` [SKF-97255], the “%Inh” value worked out at 0%.

As to `Cl.Oc1cccc(Nc2ccnc3cc(-c4ccncc4)ccc23)c1` [GW494601], the “%Inh” value worked out at 25%.

On to `Fc1ccc(-c2ncn(CCCN3CCOCC3)c2-c2cccnc2)cc1` [SB-211743], for which the “%Inh” value amounted to 0%.

`Cc1ccc(C(=O)NCC(N)=O)cc1-n1c(C)cc(OCc2ccc(F)cc2F)c(Br)c1=O`: the “%Inh” value was found to be 23%.

In the case of `NS(=O)(=O)CCc1cccc(Nc2nccc(-c3c(-c4cccc(NC(=O)c5c(F)cccc5F)c4)nn4ccccc34)n2)c1` [GSK336735], the “%Inh” value was determined as 40%.

Consider `COC(=O)Nc1nc2cc(Oc3ccc(NC(=O)Nc4cc(F)ccc4F)cc3)ccc2[nH]1.Cl` [GW701424], for which the “%Inh” value stood at 0%.

`Cc1cn2c(=O)cc(N3CCOCC3)nc2n1Cc1cccc(Cl)c1Cl` [GSK2334006]: the “%Inh” value turned out to be 0%.

On to `N#Cc1c(N2CCOCC2)sc(-c2ccn[nH]2)c1-c1ccc(Cl)cc1`, for which the “%Inh” value is listed as 0%.

With `Cc1cccc(Cn2ccn3c(=O)cc(N4CCOCC4)nc23)c1` [GSK2297542], the “%Inh” value is listed as 13%.

`COc1ccc(CNC(=O)NC2CCN(c3ccnc(Nc4ccc(OC)cc4)n3)C2)cc1` (stereo not drawn) [GSK1379727]: the “%Inh” value was determined as 0%.

With `c1ccc(-c2cc(-c3c[nH]nc3-c3ccccn3)ccn2)cc1` [GW576604], the “%Inh” value came to 67%.

As for `COc1cc2c(cc1OCCN1CCN(C)CC1)ncc1c3ccc(C#N)cc3[nH]c21`, the “%Inh” value was 0%.

Regarding `COc1ccc(Nc2nccc(N3CCC(NC(=O)Nc4cccc(C(C)=O)c4)C3)n2)cc1` (stereo not drawn) [GSK1379731], the “%Inh” value was 0%.

On to `Cc1ccc(NC(=O)c2ccnc(N3CCN(C)CC3)c2)cc1-c1ccc(C(=O)NCC2CC2)cc1` [GW775604], for which the “%Inh” value is given as 0%.

As for `Cc1c(Cn2c(C)nn3c(=O)cc(N4CCOC(C)C4)nc23)cccc1C(F)(F)F` (stereo not drawn) [GSK2344444], the “%Inh” value was 0%.

Regarding `O=C(NCCCN1CCOCC1)c1cccc(Nc2nccc(Nc3ccc(Oc4ccccc4)cc3)n2)c1` [GW663929], the “%Inh” value is listed as 13%.

As to `Nc1nc(-c2ccc3c(N)n[nH]c3c2)cc(N2CCCC2)n1` [GSK2227430], the “%Inh” value turned out to be 0%.

As to `Nc1nccc(-c2c(-c3ccc(F)cc3)ncn2C2CCN(CC(F)(F)F)CC2)n1` [SB-236560], the “%Inh” value was 0%.

With `COc1ccc(S(=O)(=O)NC2CCN(c3cc(C)nc(Nc4cccc(C#N)c4)n3)CC2)cc1.O=C(O)C(F)(F)F` [GSK1653539], the “%Inh” value is recorded as 60%.

For `CN(C1=C(c2ccccc2)C(=O)NC1=O)c1ccccc1` [SB-334860], the “%Inh” value amounted to 0%.

Take `CN1c2ccc(CNc3ccc(F)cc3)cc2-c2c(cnn2C)S1(=O)=O`: the “%Inh” value is on record as 17%.

`COc1cc(Nc2nccc(N3CCC(NC(=O)c4cccc(NC(C)=O)c4)C3)n2)cc(OC)c1OC` (stereo not drawn) [GSK1379754]: the “%Inh” value came out at 0%.

For a further assay, the system named is PRKD2. The following applies: concentration: 1 μM, replicates: in singlicate; n = 1.
`CSc1ccc(-c2cc3ncnc(SCC(=O)O)c3s2)cc1`: the “%Inh” value turned out to be 0%.

`CCc1nc(-c2cccc(C)c2)c(-c2ccnc(NCc3ccccc3)c2)s1`: the “%Inh” value amounted to 13%.

Take `COCCNC(=O)c1ccc(-c2cc(C(=O)NC3CC3)cc(F)c2C)cc1` [GW868318]: the “%Inh” value amounted to 0%.

For `COc1ccc(COc2cc(-n3cnc4ccccc43)sc2C(N)=O)cc1` [GSK1024304], the “%Inh” value is recorded as 24%.

Regarding `COc1cc2ncn(-c3cc(OCc4sccc4Cl)c(C(N)=O)s3)c2cc1OC` [GSK448459], the “%Inh” value is recorded as 0%.

For `O=C(NCCNc1ccnc(Nc2ccc(F)cc2)n1)c1cc2ccccc2s1` [GSK1379874], the “%Inh” value worked out at 0%.

As for `Cc1cccc(-c2nc(Nc3ccc4ncsc4c3)c3ccccc3n2)n1` [GW867588], the “%Inh” value came out at 99.8%.

Regarding `c1ccc(-c2n[nH]cc2-c2ccnc3ccccc23)nc1` [GW271431], the “%Inh” value was 14%.

On to `O=C(NCCNc1ccnc(Nc2ccc(F)cc2)n1)Nc1ccccc1F` [GSK1379880], for which the “%Inh” value is recorded as 0%.

In the case of `Cc1nnc(-c2ccc3occ(-c4ccc(C(C)O)cc4)c3c2)o1` (stereo not drawn), the “%Inh” value is reported as 20%.

For `NS(=O)(=O)c1cccc(-c2ccc3nccc(-c4cccc(S(N)(=O)=O)c4)c3c2)c1` [GW867253], the “%Inh” value was determined as 0%.

Turning to `CCCCCc1nc2c(N)ncnc2n1CCCCC` [SKF-97255], the “%Inh” value is given as 0%.

With `Cl.Oc1cccc(Nc2ccnc3cc(-c4ccncc4)ccc23)c1` [GW494601], the “%Inh” value is listed as 29%.

As to `Fc1ccc(-c2ncn(CCCN3CCOCC3)c2-c2cccnc2)cc1` [SB-211743], the “%Inh” value turned out to be 6%.

As to `Cc1ccc(C(=O)NCC(N)=O)cc1-n1c(C)cc(OCc2ccc(F)cc2F)c(Br)c1=O`, the “%Inh” value amounted to 0%.

Regarding `NS(=O)(=O)CCc1cccc(Nc2nccc(-c3c(-c4cccc(NC(=O)c5c(F)cccc5F)c4)nn4ccccc34)n2)c1` [GSK336735], the “%Inh” value is on record as 12%.

As for `COC(=O)Nc1nc2cc(Oc3ccc(NC(=O)Nc4cc(F)ccc4F)cc3)ccc2[nH]1.Cl` [GW701424], the “%Inh” value worked out at 0%.

In the case of `Cc1cn2c(=O)cc(N3CCOCC3)nc2n1Cc1cccc(Cl)c1Cl` [GSK2334006], the “%Inh” value was found to be 10%.

In the case of `N#Cc1c(N2CCOCC2)sc(-c2ccn[nH]2)c1-c1ccc(Cl)cc1`, the “%Inh” value is 0%.

`Cc1cccc(Cn2ccn3c(=O)cc(N4CCOCC4)nc23)c1` [GSK2297542]: the “%Inh” value is 7%.

For the compound `COc1ccc(CNC(=O)NC2CCN(c3ccnc(Nc4ccc(OC)cc4)n3)C2)cc1` (stereo not drawn) [GSK1379727], the “%Inh” value is 8%.

Turning to `c1ccc(-c2cc(-c3c[nH]nc3-c3ccccn3)ccn2)cc1` [GW576604], the “%Inh” value is 49%.

With `COc1cc2c(cc1OCCN1CCN(C)CC1)ncc1c3ccc(C#N)cc3[nH]c21`, the “%Inh” value stood at 0%.

On to `COc1ccc(Nc2nccc(N3CCC(NC(=O)Nc4cccc(C(C)=O)c4)C3)n2)cc1` (stereo not drawn) [GSK1379731], for which the “%Inh” value is reported as 11%.

In the case of `Cc1ccc(NC(=O)c2ccnc(N3CCN(C)CC3)c2)cc1-c1ccc(C(=O)NCC2CC2)cc1` [GW775604], the “%Inh” value amounted to 2%.

With `Cc1c(Cn2c(C)nn3c(=O)cc(N4CCOC(C)C4)nc23)cccc1C(F)(F)F` (stereo not drawn) [GSK2344444], the “%Inh” value is given as 0%.

For `O=C(NCCCN1CCOCC1)c1cccc(Nc2nccc(Nc3ccc(Oc4ccccc4)cc3)n2)c1` [GW663929], the “%Inh” value turned out to be 25%.

For the compound `Nc1nc(-c2ccc3c(N)n[nH]c3c2)cc(N2CCCC2)n1` [GSK2227430], the “%Inh” value is listed as 0%.

Regarding `Nc1nccc(-c2c(-c3ccc(F)cc3)ncn2C2CCN(CC(F)(F)F)CC2)n1` [SB-236560], the “%Inh” value came out at 0%.

For `COc1ccc(S(=O)(=O)NC2CCN(c3cc(C)nc(Nc4cccc(C#N)c4)n3)CC2)cc1.O=C(O)C(F)(F)F` [GSK1653539], the “%Inh” value stood at 19%.

Take `CN(C1=C(c2ccccc2)C(=O)NC1=O)c1ccccc1` [SB-334860]: the “%Inh” value is 14%.

`CN1c2ccc(CNc3ccc(F)cc3)cc2-c2c(cnn2C)S1(=O)=O`: the “%Inh” value worked out at 0%.

Take `COc1cc(Nc2nccc(N3CCC(NC(=O)c4cccc(NC(C)=O)c4)C3)n2)cc(OC)c1OC` (stereo not drawn) [GSK1379754]: the “%Inh” value was 0%.
